From the supplement of paper PMC11537057
Where a name gives a salt, the structure may show the parent alone. ± gives the standard deviation of the averaged measurements. Whole data set: some 1,700 compounds, median “cell number in HSV-1-infected wells relative to infected DMSO wells (H2B-RFP signal)” near 100, cut for the highest 2% near 140. Only a selection was taken, and the highest values are over-represented in it overall.

These compounds were tested on A549 infected with HSV-1 (assay: cell number in HSV-1-infected wells relative to infected DMSO wells (H2B-RFP signal); higher = more surviving cells (uninfected or antiviral-protected wells give about 200%; low = toxicity)). Details: 10 µM; 48 h; MOI: 0.1.
Description: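 Selleck FDA-approved library (L1300) screened in duplicate at 10 µM on A549 H2B-mRuby cells in 384-well plates, infected with HSV-1 strain 17 YFP-ICP4 at MOI 0.1 one hour before drug addition. Imaged after 2 days at 37°C. Cell growth (H2B-RFP) and infection (ICP4-YFP) are expressed as % of DMSO-treated wells. Hits: growth >90% and infection <20% of DMSO.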

Structure (SMILES) | cell number in HSV-1-infected wells [%]
O=c1oc2c(O)c(O)cc3c(=O)oc4c(O)c(O)cc1c4c23 [Ellagic acid] | 106 ± 2.3
N=C1CCCN1Cc1[nH]c(=O)[nH]c(=O)c1Cl [Tipiracil hydrochloride] | 107 ± 1.8
COC(=O)N[C@@H](C)CNc1nccc(-c2cn(C(C)C)nc2-c2cc(Cl)cc(NS(C)(=O)=O)c2F)n1 [Encorafenib (LGX818)] | 124 ± 6.5
CNCC[C@H](Oc1cccc2ccccc12)c1cccs1 [Duloxetine] | 121.44 ± 0.086
CNCC[C@H](Oc1cccc2ccccc12)c1cccs1 [Duloxetine HCl] | 92.1 ± 10
CNC(=O)c1ccc(Nc2ncc(C(F)(F)F)c(NCc3nccnc3N(C)S(C)(=O)=O)n2)cc1 | 27.6 ± 6.6
CC(C)(Oc1ccc(Cl)cc1)C(=O)O [Clofibric Acid] | 82.4 ± 11
CC(C)(Oc1ccc(C(=O)c2ccc(Cl)cc2)cc1)C(=O)O [Fenofibric acid] | 75.9 ± 3.5
CC(C)(Oc1ccc(CCNC(=O)c2ccc(Cl)cc2)cc1)C(=O)O [Bezafibrate] | 147 ± 48
CC1(C)S[C@@H]2[C@H](NC(=O)COc3ccccc3)C(=O)N2[C@H]1C(=O)O [Penicillin V potassium salt] | 86.4 ± 5.6
Cc1cc(C)cc(OCC2CNC(=O)O2)c1 (stereo not drawn) [Metaxalone] | 132 ± 16
Nc1nc2[nH]cc(CCc3ccc(C(=O)N[C@@H](CCC(=O)O)C(=O)O)cc3)c2c(=O)[nH]1 [Pemetrexed Disodium Hydrate] | 67 ± 22
Nc1nc2[nH]cc(CCc3ccc(C(=O)N[C@@H](CCC(=O)O)C(=O)O)cc3)c2c(=O)[nH]1 [Pemetrexed] | 59.2 ± 18
CC(=O)SCC(Cc1ccccc1)C(=O)NCC(=O)OCc1ccccc1 (stereo not drawn) [Racecadotril] | 96.3 ± 17
Cc1cc2c(cc1S(N)(=O)=O)S(=O)(=O)CCC2 [Meticrane] | 83.96 ± 0.47
CS(=O)(=O)c1cccc(C[C@H](NC(=O)c2c(Cl)cc3c(c2Cl)CCN(C(=O)c2ccc4ccoc4c2)C3)C(=O)O)c1 [Lifitegrast] | 104 ± 15
Cn1ncc(Cl)c1-c1cc(C(=O)N[C@H](CN)Cc2ccc(F)c(F)c2)oc1Cl | 69.8 ± 17
COc1cc2nccc(Oc3ccc(NC(=O)Nc4cc(C)on4)c(Cl)c3)c2cc1OC [Tivozanib (AV-951)] | 117 ± 40
COc1cc2nccc(Oc3ccc(NC(=O)C4(C(=O)Nc5ccc(F)cc5)CC4)cc3)c2cc1OC [Cabozantinib malate (XL184)] | 90.5 ± 47
COc1cc2nccc(Oc3ccc(NC(=O)NC4CC4)c(Cl)c3)c2cc1C(N)=O [lenvatinib Mesylate] | 144 ± 32
COc1cc2nccc(Oc3ccc(NC(=O)NC4CC4)c(Cl)c3)c2cc1C(N)=O [Lenvatinib (E7080)] | 104 ± 6
COc1cc2nccc(Oc3ccc(NC(=O)C4(C(=O)Nc5ccc(F)cc5)CC4)cc3)c2cc1OC | 72.2 ± 7.6
Cc1nccn1CC1CCc2c(c3ccccc3n2C)C1=O (stereo not drawn) [Ondansetron HCl] | 74.7 ± 25
Cc1nccn1CC1CCc2c(c3ccccc3n2C)C1=O (stereo not drawn) [Ondansetron Hydrochloride Dihydrate] | 76 ± 13
CN(C)CCC=C1c2ccccc2COc2ccccc21 [Doxepin HCl] | 104 ± 11

Structure (SMILES) | cell number in HSV-1-infected wells [%]
Cc1[nH]cnc1CN1CCc2c(c3ccccc3n2C)C1=O [Alosetron Hydrochloride] | 112 ± 6.3
COC(=O)C1=C(C)NC(C)=C(C(=O)OC(C)C)C1c1cccc2nonc12 (stereo not drawn) [Isradipine] | 97.7 ± 3.5
O=NN(CCCl)C(=O)NC1CCCCC1 [Lomustine] | 84.7 ± 27
CC/C=C(\C(=O)N[C@@H]1C(=O)N2C(C(=O)OCOC(=O)C(C)(C)C)=C(COC(N)=O)CS[C@H]12)c1csc(N)n1 [Cefcapene Pivoxil Hydrochloride] | 149.2 ± 0.042
CO/N=C(\C(=O)N[C@@H]1C(=O)N2C(C(=O)O)=C(COC(C)=O)CS[C@H]12)c1csc(N)n1 [Cefotaxime sodium] | 103 ± 12
CO/N=C(\C(=O)N[C@@H]1C(=O)N2C(C(=O)OCOC(=O)C(C)(C)C)=C(/C=C\c3scnc3C)CS[C@H]12)c1csc(N)n1 [Cefditoren Pivoxil] | 110 ± 2.6
CCC(=O)NS(=O)(=O)c1ccc(-c2c(-c3ccccc3)noc2C)cc1 [Parecoxib Sodium] | 89.9 ± 1
CCC(=O)NS(=O)(=O)c1ccc(-c2c(-c3ccccc3)noc2C)cc1 [Parecoxib] | 115 ± 8.7
CC(=O)NO [Acetohydroxamic acid] | 127 ± 15
Cc1nc(-c2ccc(OCC(C)C)c(C#N)c2)sc1C(=O)O [Febuxostat] | 95.2 ± 11
O=C1[C@@H]2[C@H]3CC[C@H](C3)[C@@H]2C(=O)N1C[C@@H]1CCCC[C@H]1CN1CCN(c2nsc3ccccc23)CC1 [lurasidone] | 75.7 ± 27
CN1CCOC(c2ccccc2)c2ccccc2C1 (stereo not drawn) [Nefopam HCl] | 120 ± 8.1
CC1(C)C[C@@H]1C(=O)N/C(=C\CCCCSC[C@H](N)C(=O)O)C(=O)O [Cilastatin] | 99 ± 21
CN(C)C(=O)COC(=O)Cc1ccc(OC(=O)c2ccc(NC(=N)N)cc2)cc1 [Camostat Mesilate] | 124 ± 36
Cc1c(C(C)C)c(=O)n(-c2ccccc2)n1C [Propyphenazone (4-Isopropylantipyrine)] | 78.4 ± 2.3
Cc1c(NC(=O)c2cccnc2)c(=O)n(-c2ccccc2)n1C [Nifenazone] | 145 ± 5.2
O=C(O)c1cccnc1 [Nicotinic Acid] | 93.2 ± 4
CCCC(CCC)C(N)=O [Valpromide] | 91.6 ± 13
CC(=O)Oc1ccc(C(=C2CCCCC2)c2ccc(OC(C)=O)cc2)cc1 [Cyclofenil] | 122 ± 7.6
CNC(=O)c1cnn(-c2nc(N)c3ncn([C@@H]4O[C@H](CO)[C@@H](O)[C@H]4O)c3n2)c1 [Regadenoson] | 128 ± 16
Nc1ccc(/N=N/c2ccccc2)c(N)n1 [Phenazopyridine HCl] | 121 ± 23
COC(=O)C1=C(C)NC(C)=C(C(=O)OCC(C)C)C1c1ccccc1[N+](=O)[O-] (stereo not drawn) [Nisoldipine] | 92.2 ± 1.4
O=C(O)CSCC(=O)NC1CCSC1=O (stereo not drawn) [Erdosteine] | 121 ± 9.9
CC(=O)NC1CCSC1=O (stereo not drawn) [Citiolone] | 144 ± 26
OC[C@H]1O[C@@H](c2ccc(Cl)c(Cc3ccc(O[C@H]4CCOC4)cc3)c2)[C@H](O)[C@@H](O)[C@@H]1O | 110 ± 9

Structure (SMILES) | cell number in HSV-1-infected wells [%]
CN[C@H]1C(=O)N[C@@H]2Cc3ccc(cc3)Oc3cc4cc(c3O[C@@H]3O[C@H](C(=O)O)[C@@H](O)[C@H](O)[C@H]3NC(=O)CCCCCCCCC(C)C)Oc3ccc(cc3Cl)[C@@H](O)[C@@H]3NC(=O)[C@H](NC(=O)[C@@H]4NC(=O)[C@@H](NC2=O)c2cc(cc(O)c2Cl)Oc2cc1ccc2O)c1ccc(O)c(c1)-c1c(O[C@H]2O[C@H](CO)[C@@H](O)[C@H](O)[C@@H]2O)cc(O)cc1[C@@H](C(=O)NCCCN(C)C)NC3=O [Dalbavancin] | 125 ± 2.5
CSCCNc1nc(SCCC(F)(F)F)nc2c1ncn2[C@@H]1O[C@H](COP(=O)(O)OP(=O)(O)C(Cl)(Cl)P(=O)(O)O)[C@@H](O)[C@H]1O [Cangrelor Tetrasodium] | 99.5 ± 2.3
CN(C)CCCN1c2ccccc2CCc2ccc(Cl)cc21 [Clomipramine HCl] | 93 ± 22
CN(C)CCCN1c2ccccc2CCc2ccccc21 [Imipramine HCl] | 134 ± 28
CNCCCN1c2ccccc2CCc2ccccc21 [Desipramine Hydrochloride] | 163 ± 20
O=C(c1ccc(F)cc1)C1CCN(CCn2c(=O)[nH]c3ccccc3c2=O)CC1 [Ketanserin] | 124.4 ± 0.22
COc1cc(NC(C)CCCN)c2ncccc2c1 (stereo not drawn) [Primaquine Diphosphate] | 118 ± 8
Cc1cccc(C)c1OCC(=O)N[C@@H](Cc1ccccc1)[C@@H](O)C[C@H](Cc1ccccc1)NC(=O)[C@H](C(C)C)N1CCCNC1=O [Lopinavir] | 85.9 ± 22
NCCNc1ccc(NCCN)c2c1C(=O)c1ccncc1C2=O [Pixantrone Maleate] | 36.1 ± 10
O=C1Nc2ccc(Cl)cc2[C@@](C#CC2CC2)(C(F)(F)F)O1 [Efavirenz] | 10.6 ± 3.5
CCOC(CN1CCN(CC(C)C(=O)c2ccccc2)CC1)c1ccccc1 (stereo not drawn) [Eprazinone 2HCl] | 108.9 ± 1
CC1=C(/C=C/C(C)=C/C=C/C(C)=C\C(=O)O)C(C)(C)CCC1 [Isotretinoin] | 98.64 ± 0.63
COc1ccc2c(c1)c(CC(=O)O)c(C)n2C(=O)c1ccc(Cl)cc1 [Indomethacin] | 119 ± 12
COc1ccc2c(c1)c(CC(=O)O)c(C)n2C(=O)c1ccc(Cl)cc1 [Indometacin Sodium] | 69.9 ± 22
COc1ccc(NC(=O)c2ccc(C(=N)N(C)C)cc2)c(C(=O)Nc2ccc(Cl)cn2)c1 [Betrixaban] | 150 ± 40
COc1ccc(NC(=O)c2ccc(C(=N)N(C)C)cc2)c(C(=O)Nc2ccc(Cl)cn2)c1 [Betrixaban maleate] | 130 ± 48
CCCOC(C(=O)OC1CCN(C)CC1)(c1ccccc1)c1ccccc1 [Propiverine hydrochloride] | 102 ± 5
COC(=O)c1ccc2c(C(=Nc3ccc(N(C)C(=O)CN4CCN(C)CC4)cc3)c3ccccc3)c(O)[nH]c2c1 [Nintedanib Ethanesulfonate Salt] | 91.8 ± 4.1
CC(C)OC(=O)CCC/C=C\C[C@@H]1[C@@H](/C=C/C(F)(F)COc2ccccc2)[C@H](O)C[C@@H]1O [Tafluprost] | 83.4 ± 27
CC#CCn1c(N2CCC[C@@H](N)C2)nc2c1c(=O)n(Cc1nc(C)c3ccccc3n1)c(=O)n2C [Linagliptin] | 95.4 ± 6.9
Cc1c(C(N)=O)cc([N+](=O)[O-])cc1[N+](=O)[O-] [Dinitolmide] | 145 ± 18
NC(=O)c1ccc(I)c([N+](=O)[O-])c1 [Iniparib (BSI-201)] | 66.8 ± 6.8
NC(=O)c1cc(N2CC2)c([N+](=O)[O-])cc1[N+](=O)[O-] | 74.6 ± 11
